# About 79,000 compounds went through this panel and 15% of them were active in at least one assay; those are over-represented in the sample as a whole. A number with no mark means an inactive call. Cut-off read from the data, not from the text of the source: active = growth inhibition above about 70%; inactive = the rest.
# Test: NCI Yeast Anticancer Drug Screen. Data for the sgs1 mgt1 strain (AID 161);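 note: 0% = growth of cultures given vehicle only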
# Conditions: S. cerevisiae sgs1 mgt1 strain, at 5.0 µM (retest, dose inferred, filed as 0.5), hits give high values
# In short: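 This yeast growth screen uses a strain with defined DNA-repair lesions; compound-treated growth is compared with vehicle-treated growth.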
row,Structure (SMILES),growth inhibition [%]
1,Nc1nc2c(ccc3ccccc32)s1,6
2,O=C(O)CCCCC1CCCCC1.[Cu+2],13
3,O=Cc1ccc(O)c2ccccc12,-9
4,CC(=Nc1ccc(N(C)C)cc1)c1ccccc1,-5
5,C/C(Cl)=N\OC(=O)Nc1ccc(C)cc1,-26
6,COC(=O)C1CCC(c2ccccc2)CC1C(=O)OC (stereo not given),1
7,CCCCNC(=S)NC1C2CC3CC(C2)CC1C3 (stereo not given),-4
8,CCN(CC)CCOC(=O)CCN1CC2CCC(CC2)C1,17
9,CCOc1ccc(-c2nc3ccc(-c4nc5ccc(N6CCN(C)CC6)cc5[nH]4)cc3[nH]2)cc1,42
10,NC(CCC(=O)NC(CS(=O)(=O)O)C(=O)O)C(=O)O (stereo not given),3
11,CSc1cc(C(=O)O)nc(N)n1,5
12,CCN(CC)CCCNc1c(O)cc(C)c2sc3ccccc3c(=O)c12,4
13,C=C1C(=O)OC2C1CC1OC2C(C)CCC/C(C)=C\CCC1(C)O (stereo not given),2
14,O=C1C=CC2=Nc3ccccc3CCC2=C1,-63
15,CC(C)CC(CC(C)C)OP(=O)(O)OC(CC(C)C)CC(C)C,9
16,O=C(O)c1ccccc1Cc1ccc2c(c1)Cc1ccccc1-2,6
17,Nc1c(F)cccc1F,-3
18,COc1cc(OC)c(SSCCCCS(=O)O)c(OC)c1,11
19,S=C1Nc2cnc3ccccc3c2SC1c1ccccc1 (stereo not given),-15
20,CC(C)CCCC(C)[C@H]1CCC(C2C[C@@H](O)[C@@H]3CC(O)[C@@H](O)C[C@]3(CO)C2=O)[C@]1(C)CCO (stereo not given in full),-6
